Test results: the supplement of paper PMC11732987, “Enantioselective OTUD7B fragment discovery through chemoproteomics screening and high-throughput optimisation” (Communications Chemistry, 2025)

Columns and labels:
Assay in all cases: log2 ratio of Biotin-Ahx-Ub-VS probe labelling (fragment/DMSO); higher = less target engagement (more negative = stronger competition), active = hit call of the paper (q ≤ 0.05, log2 ratio ≤ -1)
Conditions in all cases: compound concentration: 200 uM; treatment time: 3 h
USP34 = USP34 (UniProt Q70CQ2)
Summary of the method: (§1)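 Labelled DUBs from HEK293T lysate were NeutrAvidin-enriched, digested with LysC and trypsin, and run by diaPASEF LC-MS/MS. Before that, each 495 µg sample in Tris/CHAPS/IGEPAL buffer with protease inhibitors was treated in triplicate with fragment at 200 µM or vehicle for 3 h, then with Biotin-Ahx-Ub-VS at 0.5 µM final for 1 h. Values are average log2 ratios of fragment over vehicle by unpaired t-test, based on global-median-normalised Spectronaut label-free quantities from proteins with ≥2 unique peptides.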

USP36 = target: T1, USP36 (UniProt Q9P275)
T1 sequence (whole entry): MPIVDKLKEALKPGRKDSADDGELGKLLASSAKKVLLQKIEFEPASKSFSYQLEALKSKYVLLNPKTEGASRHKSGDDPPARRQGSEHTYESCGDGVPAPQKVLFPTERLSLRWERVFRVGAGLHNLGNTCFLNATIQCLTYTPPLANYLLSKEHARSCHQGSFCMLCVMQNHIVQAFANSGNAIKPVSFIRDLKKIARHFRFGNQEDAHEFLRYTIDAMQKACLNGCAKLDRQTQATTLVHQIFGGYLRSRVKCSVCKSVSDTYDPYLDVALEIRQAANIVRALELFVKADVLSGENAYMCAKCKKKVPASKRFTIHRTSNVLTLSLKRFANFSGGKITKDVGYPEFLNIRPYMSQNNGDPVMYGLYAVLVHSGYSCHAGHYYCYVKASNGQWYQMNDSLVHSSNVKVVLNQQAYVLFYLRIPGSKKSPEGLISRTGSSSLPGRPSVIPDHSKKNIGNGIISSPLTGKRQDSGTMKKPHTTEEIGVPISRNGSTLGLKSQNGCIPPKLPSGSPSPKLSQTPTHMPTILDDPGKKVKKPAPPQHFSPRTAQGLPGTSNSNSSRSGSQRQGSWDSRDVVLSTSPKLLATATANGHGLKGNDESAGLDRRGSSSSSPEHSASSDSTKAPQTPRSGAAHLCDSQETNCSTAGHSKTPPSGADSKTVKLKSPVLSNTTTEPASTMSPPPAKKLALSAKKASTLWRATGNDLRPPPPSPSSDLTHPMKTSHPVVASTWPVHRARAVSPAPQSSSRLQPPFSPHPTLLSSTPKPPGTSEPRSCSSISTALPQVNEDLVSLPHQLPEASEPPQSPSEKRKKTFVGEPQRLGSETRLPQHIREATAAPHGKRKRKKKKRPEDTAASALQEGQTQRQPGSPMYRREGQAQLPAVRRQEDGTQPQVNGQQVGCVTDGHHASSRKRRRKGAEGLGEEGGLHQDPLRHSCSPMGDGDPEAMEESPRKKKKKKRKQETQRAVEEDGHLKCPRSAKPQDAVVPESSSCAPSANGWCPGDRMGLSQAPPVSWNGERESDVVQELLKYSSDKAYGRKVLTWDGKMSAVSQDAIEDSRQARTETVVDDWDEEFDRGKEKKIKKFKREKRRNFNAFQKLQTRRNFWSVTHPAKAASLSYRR
Summary of the method: as §1

USP38 = target: T2, USP38 (UniProt Q8NB14)
T2 sequence (whole entry): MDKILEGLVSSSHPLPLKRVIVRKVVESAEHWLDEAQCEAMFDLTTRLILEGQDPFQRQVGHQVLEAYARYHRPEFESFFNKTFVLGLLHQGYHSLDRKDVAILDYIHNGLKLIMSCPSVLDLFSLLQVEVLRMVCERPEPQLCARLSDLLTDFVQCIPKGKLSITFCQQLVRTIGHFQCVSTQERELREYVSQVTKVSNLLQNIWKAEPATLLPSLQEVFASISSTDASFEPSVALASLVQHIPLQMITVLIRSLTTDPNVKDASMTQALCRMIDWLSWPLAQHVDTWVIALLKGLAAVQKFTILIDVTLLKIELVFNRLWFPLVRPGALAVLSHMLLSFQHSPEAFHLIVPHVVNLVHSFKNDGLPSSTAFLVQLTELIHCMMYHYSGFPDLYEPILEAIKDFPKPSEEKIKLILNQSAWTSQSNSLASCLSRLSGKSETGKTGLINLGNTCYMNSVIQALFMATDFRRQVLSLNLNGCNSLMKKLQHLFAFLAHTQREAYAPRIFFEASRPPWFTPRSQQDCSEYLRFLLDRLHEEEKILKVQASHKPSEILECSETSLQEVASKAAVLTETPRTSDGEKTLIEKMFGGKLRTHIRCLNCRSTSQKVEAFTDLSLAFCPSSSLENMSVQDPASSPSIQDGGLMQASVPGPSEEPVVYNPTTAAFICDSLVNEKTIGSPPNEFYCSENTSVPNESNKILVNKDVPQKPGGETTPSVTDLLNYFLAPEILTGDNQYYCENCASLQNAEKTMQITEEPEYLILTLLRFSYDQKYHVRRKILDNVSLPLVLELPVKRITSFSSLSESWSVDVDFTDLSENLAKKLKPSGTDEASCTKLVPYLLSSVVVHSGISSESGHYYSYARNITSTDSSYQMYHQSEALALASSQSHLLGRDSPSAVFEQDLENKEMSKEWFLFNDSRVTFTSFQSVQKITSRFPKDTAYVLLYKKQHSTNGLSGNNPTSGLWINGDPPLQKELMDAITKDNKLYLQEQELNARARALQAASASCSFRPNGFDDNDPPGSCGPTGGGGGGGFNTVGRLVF
Summary of the method: as §1

USP39 = target: T3, USP39 (UniProt Q53GS9)
T3 sequence (whole entry): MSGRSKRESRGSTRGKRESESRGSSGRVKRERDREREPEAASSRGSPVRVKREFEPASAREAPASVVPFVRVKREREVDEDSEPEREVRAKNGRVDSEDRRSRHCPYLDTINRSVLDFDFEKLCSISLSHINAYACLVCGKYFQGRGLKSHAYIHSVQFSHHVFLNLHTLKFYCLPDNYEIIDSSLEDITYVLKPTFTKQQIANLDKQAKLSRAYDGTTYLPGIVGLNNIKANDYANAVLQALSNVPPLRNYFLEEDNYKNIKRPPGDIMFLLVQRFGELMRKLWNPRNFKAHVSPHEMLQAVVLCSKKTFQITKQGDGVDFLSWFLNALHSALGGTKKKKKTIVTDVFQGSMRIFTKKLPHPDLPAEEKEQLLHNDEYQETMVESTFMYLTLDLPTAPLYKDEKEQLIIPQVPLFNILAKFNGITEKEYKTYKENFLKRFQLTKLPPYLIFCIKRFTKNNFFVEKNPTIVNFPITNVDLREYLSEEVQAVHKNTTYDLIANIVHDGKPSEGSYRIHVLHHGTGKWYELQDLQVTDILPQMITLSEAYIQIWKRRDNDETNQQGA
Summary of the method: as §1

USP4 = target: T4, USP4 (UniProt Q13107)
T4 sequence (whole entry): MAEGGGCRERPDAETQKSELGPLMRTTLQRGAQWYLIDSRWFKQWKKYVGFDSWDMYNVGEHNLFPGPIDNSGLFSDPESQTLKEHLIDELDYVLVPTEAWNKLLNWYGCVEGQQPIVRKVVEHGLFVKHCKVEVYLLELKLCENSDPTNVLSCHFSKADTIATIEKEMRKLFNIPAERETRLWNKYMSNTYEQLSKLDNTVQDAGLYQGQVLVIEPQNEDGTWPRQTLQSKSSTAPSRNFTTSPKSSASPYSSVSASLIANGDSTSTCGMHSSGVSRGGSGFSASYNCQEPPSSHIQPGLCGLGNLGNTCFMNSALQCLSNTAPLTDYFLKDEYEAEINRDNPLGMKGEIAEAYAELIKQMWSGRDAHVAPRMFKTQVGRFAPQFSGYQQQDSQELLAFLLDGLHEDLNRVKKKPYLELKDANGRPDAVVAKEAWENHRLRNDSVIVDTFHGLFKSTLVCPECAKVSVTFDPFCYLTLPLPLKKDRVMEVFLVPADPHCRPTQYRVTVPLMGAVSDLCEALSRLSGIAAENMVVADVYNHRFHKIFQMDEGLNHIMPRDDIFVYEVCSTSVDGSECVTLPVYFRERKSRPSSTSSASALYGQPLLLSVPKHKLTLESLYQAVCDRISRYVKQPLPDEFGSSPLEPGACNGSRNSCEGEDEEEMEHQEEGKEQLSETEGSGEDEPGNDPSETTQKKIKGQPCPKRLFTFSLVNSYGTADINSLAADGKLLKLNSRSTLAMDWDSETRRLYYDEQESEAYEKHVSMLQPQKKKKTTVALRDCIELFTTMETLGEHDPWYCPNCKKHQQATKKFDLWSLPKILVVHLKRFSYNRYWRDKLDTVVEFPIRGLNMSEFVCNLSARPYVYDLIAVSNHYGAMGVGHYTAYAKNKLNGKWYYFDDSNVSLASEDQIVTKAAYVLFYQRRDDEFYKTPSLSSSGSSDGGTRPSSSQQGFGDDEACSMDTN
Summary of the method: as §1

Measured: log2 ratio of Biotin-Ahx-Ub-VS probe labelling

USP34, sequence (Q70CQ2 whole entry, the tested form may be a part): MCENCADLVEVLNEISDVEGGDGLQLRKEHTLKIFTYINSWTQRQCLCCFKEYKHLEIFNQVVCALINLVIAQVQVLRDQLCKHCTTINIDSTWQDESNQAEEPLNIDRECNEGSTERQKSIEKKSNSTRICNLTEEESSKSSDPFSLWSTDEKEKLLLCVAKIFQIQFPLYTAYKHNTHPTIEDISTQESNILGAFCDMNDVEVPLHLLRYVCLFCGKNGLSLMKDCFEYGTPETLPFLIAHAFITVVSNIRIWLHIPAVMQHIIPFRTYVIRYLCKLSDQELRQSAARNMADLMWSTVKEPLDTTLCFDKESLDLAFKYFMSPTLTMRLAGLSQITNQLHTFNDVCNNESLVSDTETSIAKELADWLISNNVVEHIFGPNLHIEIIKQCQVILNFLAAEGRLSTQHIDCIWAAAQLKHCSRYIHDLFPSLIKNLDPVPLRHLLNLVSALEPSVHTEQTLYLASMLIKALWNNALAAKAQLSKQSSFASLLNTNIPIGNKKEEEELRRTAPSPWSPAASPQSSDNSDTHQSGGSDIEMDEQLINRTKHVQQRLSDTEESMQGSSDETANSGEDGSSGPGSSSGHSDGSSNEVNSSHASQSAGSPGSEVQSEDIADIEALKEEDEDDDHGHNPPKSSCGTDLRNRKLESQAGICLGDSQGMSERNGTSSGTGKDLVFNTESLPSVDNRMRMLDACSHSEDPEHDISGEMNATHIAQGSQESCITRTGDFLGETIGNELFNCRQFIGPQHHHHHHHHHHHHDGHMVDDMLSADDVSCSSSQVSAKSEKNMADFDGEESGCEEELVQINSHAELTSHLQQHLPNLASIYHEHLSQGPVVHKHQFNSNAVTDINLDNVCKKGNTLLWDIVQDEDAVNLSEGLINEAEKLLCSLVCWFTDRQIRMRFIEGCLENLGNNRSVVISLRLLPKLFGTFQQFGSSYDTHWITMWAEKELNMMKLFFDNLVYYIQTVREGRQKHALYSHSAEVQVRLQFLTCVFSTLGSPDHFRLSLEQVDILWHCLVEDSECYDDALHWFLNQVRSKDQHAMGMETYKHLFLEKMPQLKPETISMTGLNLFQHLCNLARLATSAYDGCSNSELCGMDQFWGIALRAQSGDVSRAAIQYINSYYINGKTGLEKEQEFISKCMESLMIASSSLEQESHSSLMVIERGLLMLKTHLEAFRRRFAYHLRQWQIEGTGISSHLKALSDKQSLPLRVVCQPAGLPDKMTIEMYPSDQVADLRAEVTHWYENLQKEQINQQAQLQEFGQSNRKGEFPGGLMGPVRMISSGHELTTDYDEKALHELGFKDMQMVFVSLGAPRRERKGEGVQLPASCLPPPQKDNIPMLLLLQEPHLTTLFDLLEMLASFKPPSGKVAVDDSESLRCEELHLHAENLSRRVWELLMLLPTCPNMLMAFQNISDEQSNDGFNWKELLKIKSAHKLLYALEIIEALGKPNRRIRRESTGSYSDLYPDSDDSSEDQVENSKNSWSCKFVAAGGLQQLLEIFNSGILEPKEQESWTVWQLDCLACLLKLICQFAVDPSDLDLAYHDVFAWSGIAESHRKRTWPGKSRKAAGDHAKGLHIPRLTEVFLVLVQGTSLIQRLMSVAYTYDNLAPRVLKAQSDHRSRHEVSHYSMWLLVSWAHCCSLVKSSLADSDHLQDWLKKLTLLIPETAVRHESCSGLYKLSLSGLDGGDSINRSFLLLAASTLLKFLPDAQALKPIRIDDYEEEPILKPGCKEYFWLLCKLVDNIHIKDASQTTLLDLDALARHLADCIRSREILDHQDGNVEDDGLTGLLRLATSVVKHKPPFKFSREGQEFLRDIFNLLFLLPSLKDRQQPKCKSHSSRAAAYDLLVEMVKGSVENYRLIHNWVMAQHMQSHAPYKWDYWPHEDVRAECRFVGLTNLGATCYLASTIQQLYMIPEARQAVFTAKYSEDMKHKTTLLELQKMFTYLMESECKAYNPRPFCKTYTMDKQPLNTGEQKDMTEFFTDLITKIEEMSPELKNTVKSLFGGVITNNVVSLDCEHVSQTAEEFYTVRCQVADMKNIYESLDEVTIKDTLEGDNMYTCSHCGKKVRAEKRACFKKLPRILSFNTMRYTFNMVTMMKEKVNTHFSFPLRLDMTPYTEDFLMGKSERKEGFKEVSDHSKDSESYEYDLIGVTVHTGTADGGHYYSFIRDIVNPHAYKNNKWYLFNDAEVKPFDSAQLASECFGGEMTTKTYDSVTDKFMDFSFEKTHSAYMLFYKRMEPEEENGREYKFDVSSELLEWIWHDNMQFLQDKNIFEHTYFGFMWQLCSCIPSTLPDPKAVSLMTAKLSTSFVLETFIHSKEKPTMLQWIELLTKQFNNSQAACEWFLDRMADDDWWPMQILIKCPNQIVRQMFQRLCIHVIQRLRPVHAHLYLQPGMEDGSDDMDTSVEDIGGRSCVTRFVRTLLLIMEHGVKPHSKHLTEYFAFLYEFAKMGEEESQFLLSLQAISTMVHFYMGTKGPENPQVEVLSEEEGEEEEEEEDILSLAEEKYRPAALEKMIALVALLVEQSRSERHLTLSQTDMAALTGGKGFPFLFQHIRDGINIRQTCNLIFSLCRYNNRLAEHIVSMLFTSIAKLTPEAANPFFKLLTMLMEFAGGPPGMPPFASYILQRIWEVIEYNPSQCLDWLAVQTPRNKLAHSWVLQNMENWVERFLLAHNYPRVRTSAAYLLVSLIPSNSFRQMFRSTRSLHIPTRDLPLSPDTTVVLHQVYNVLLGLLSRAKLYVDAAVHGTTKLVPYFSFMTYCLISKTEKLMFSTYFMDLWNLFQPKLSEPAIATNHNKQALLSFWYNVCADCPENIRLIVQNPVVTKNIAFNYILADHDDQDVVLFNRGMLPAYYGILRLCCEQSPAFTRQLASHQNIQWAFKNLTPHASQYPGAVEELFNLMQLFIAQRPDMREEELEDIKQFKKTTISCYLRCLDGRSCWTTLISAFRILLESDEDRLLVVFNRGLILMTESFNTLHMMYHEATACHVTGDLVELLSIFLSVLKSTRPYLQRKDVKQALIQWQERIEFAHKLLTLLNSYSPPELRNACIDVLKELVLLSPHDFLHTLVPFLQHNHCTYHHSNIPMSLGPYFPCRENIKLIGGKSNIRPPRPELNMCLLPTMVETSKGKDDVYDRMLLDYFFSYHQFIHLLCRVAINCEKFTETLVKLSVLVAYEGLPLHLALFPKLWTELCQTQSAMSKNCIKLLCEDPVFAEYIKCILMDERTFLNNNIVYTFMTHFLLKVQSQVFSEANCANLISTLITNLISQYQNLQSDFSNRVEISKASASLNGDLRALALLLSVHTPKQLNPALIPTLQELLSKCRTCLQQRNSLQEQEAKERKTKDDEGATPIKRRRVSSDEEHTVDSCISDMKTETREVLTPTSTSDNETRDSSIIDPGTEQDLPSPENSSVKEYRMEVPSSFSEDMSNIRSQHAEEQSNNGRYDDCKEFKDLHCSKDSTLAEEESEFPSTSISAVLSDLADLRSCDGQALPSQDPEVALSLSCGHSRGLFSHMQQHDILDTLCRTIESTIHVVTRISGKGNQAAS

CC(O)CC1CCN(C(=O)CCl)CC1 (stereo not given)
inactive: USP34 -0.0285 | USP36 -0.326 | USP38 -0.143 | USP39 -0.0644 | USP4 -0.0429
